AT treatment – potential ataxia-telangiectasia treatment; AID 485349; 320,000 tested, 0.19% active; F2112 A-T fibroblasts, KAP-1 phosphorylation AlphaLISA; neocarzinostatin DNA damage 30 min before lysis; Potency, µM (top dose mostly 57.5 µM), actives largely listed as activators; also: nearly all actives have a fitted effect of over 45% in size
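ATM-like activity read as KAP-1 phosphorylation via AlphaLISA donor/acceptor antibody pairs after lysis and 6 hr at 25C. Cells were ATM-null patient fibroblasts (F2112, hTERT), dosed 60 min, then exposed to the DSB inducer NCS for 30 min.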
Nrf2 ARE act – activates Nrf2 signaling | AREc32 ARE-luciferase reporter (MCF7-derived line), luminescence, 24 h | 410,000 tested, 0.31% active | AID 624171 | Potency, µM (top dose mostly 46.1 µM), hits mostly activators; also: nearly all actives have a fitted effect of over 65% in size
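Cells of the AREc32 ARE-luciferase line are plated in OPTI-MEM containing 5% FBS and left overnight at 37 deg C. Compounds are pinned in, incubation continues 24 hr, and firefly luciferase signal is then measured.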
Nrf2 block – Nrf2 pathway inhibition. AID 504444. 360,000 tested, 2.1% active. A549 ARE-Fluc reporter, luciferase luminescence, 18-24 h. Potency, µM (series often up to 46 µM), actives largely listed as inhibitors; also: nearly all actives have a fitted effect of over 60% in size
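Nrf2 activity is the BugLite luminescence, read 15 min after reagent at room temperature, following CellTiter-Fluor cytotoxicity readout (30 min, 37C). Compound titrations were applied for 18-24 h to 5000 A549 ARE_Fluc cells/well in 5% FBS OPTI-MEM.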
CCT modulator – modulators of cytosolic chaperonin (CCT/TRiC) activity; purified chaperonin ATPase assay, HTRF ADP detection, 30 min; activity change, % (concentration not given with the values), hits read low; 360,000 tested, 0.3% active; AID 651819; in the data active = activity change below about -30%
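Enzyme 40 or 20 nM (batch-dependent) in Tris pH 7.4/KCl/MgCl2/DTT; cpd 76 uM single point; ATP 10 uM; 30 min 37 °C; Transcreener ADP HTRF detection, 30 min RT; ratio 665/615.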
A549 viability – counter-screen for Nrf2 inhibitors: cytotoxicity in A549 cells; 390,000 tested, 0.16% active; Potency, µM (top dose mostly 46 µM), actives largely listed as inhibitors; AID 504648; A549 ARE-Fluc cells, CellTiter-Fluor viability, 18-24 h
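A549 ARE-Fluc cells in 5% FBS OPTI-MEM, 5000 cells/well, rested 2 h then exposed to compounds in concentration-response for 18-24 h at 37 °C. Viability by CellTiter-Fluor fluorescence (Ex 405/Em 525) after 30 min; luciferase luminescence (BugLite, 15 min, RT) read afterwards.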
TCR activator – activators of T cell receptors | primary human leukocytes, anti-CD3, IL-2 HTRF, 48 h | Potency, µM (titrated, usually from 9.22 µM), most hits filed as activators | 330,000 tested, under 10 active | AID 504894
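Primary human leukocytes receive a-CD3 beads and test compound and are incubated 48 hr. Secreted IL-2 is then assayed by HTRF, measuring 665nm acceptor emission after 320nm excitation of the europium donor.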
A number is an active result; i = inactive; ? = inconclusive; nt = no result shown; [ ] = remark or other dose. Rows were chosen to be rich in hits. Some 2.6% of all compounds tested hit in one or more screens of this group. Unless noted, calls follow the shape of the dose curve; as a rule, active = well fitted curve in the direction sought with a large enough effect; inconclusive = small, poorly fitted or top-dose-only effect, or another doubt; inactive = no such curve, though single readings can be large; an effect the other way counts as inactive or inconclusive.

SMILES	AT treatment	Nrf2 ARE act	Nrf2 block	CCT modulator	A549 viability	TCR activator
COc1cc(NC(=O)CN2CCCN(S(=O)(=O)c3ccc(F)cc3)CC2)cc(OC)c1	nt	i	?	nt	i	nt
Nc1nc2ccccc2cc1-c1cccs1	?	i	?	i	i	i
COc1ccc(S(=O)(=O)Nc2cccc3cccnc23)c([N+](=O)[O-])c1	nt	nt	7.3µM	nt	?	nt
O=C(NCc1ccccc1F)c1ccc(S(=O)(=O)Nc2cccc(C(F)(F)F)c2)cc1	i	i	?	i	i	i
CCOc1cccc2c1OC(c1cc(OC)c(OC)c(OC)c1)N1N=C(c3ccc(C)o3)CC21 (stereo not given)	i	13µM	?	i	i	i
Cc1ccc(NCC(=O)Nc2cccc(S(=O)(=O)N(C)C)c2)cc1S(=O)(=O)N1CCCCCC1	i	i	8.2µM	i	?	i
CCCCOc1cccc(C(=O)N(Cc2ccc(C)o2)c2ccccn2)c1	nt	i	14.6µM	nt	i	nt
C#CCOCCOCCOCCNc1nc(N2CCN(C(=O)[C@H](CCCCN)n3cc(C(N)CO)nn3)CC2)nc(N2CCN(C(=O)[C@H](CCC(=O)O)n3cc(C(N)CC(C)C)nn3)CC2)n1 (stereo not given in full)	40µM	nt	nt	nt	nt	nt
CCC(CC)C1C(C#N)=C(N)Oc2cc(C)oc(=O)c21 (stereo not given)	i	i	i	i	i	i
Cn1nc(C(C)(C)C)cc1C(=O)NNC(=O)c1ccc(C(F)(F)F)cc1	i	i	20.6µM	i	i	i
CCOC(=O)c1c(C)oc2ccc(N(C(=O)c3ccncc3)S(=O)(=O)c3ccc(F)cc3C)cc12	nt	i	?	nt	i	nt
CCC(=O)N1N=C(c2cccs2)CC1c1ccco1 (stereo not given)	i	i	i	i	i	i
COc1ccc(Nc2sc(C(=O)c3ccc(Cl)cc3)c(N)c2C(=O)Nc2ccccc2OC)cc1	i	i	?	i	i	i
CCOc1cc(C)c(-c2onc(C(F)(F)F)c2-c2csc(C)n2)c(O)c1	i	i	?	i	25.9µM	i
CCOC(=O)N1CCN(CC(=O)Nc2cccc(Br)c2)CC1	nt	i	i	i	i	i
Cc1nn(C)c(N)c1[N+](=O)[O-]	i	i	i	i	i	i
CC(=O)c1cccc(NC(=O)c2ccc(OCc3c(C)noc3C)cc2)c1	i	i	?	i	i	nt
O=C(Nc1ccc(F)c(F)c1)c1ccc(-n2cncn2)c([N+](=O)[O-])c1	i	i	10µM	i	i	i
CCOC(=O)C1=CCC(c2ccccc2C)N(S(=O)(=O)c2ccc(C)cc2)C1 (stereo not given)	nt	i	nt	i	nt	nt
CN(C)C(CNC(=O)c1cc(-c2ccco2)nc2ccccc12)c1ccccc1 (stereo not given)	i	13µM	?	i	i	i
COc1ccc(C(=O)N/N=C(\Cc2ncc[nH]2)c2ccccc2)cc1	i	i	?	i	i	i
COc1ccc(C(C)=O)cc1CC(=O)Nc1cccc(S(=O)(=O)N2CCOCC2)c1	i	i	i	i	i	i
Cc1ccc(SCC(=O)NNC(=O)c2ccccc2)c(C)c1	i	i	i	i	i	i
O=C(Cn1c(=O)c2ccccc2n(CC(=O)Nc2ccc(Cl)cc2)c1=O)NCCc1ccccc1	nt	i	?	nt	?	nt
O=[N+]([O-])c1ccc(C2=Nc3cc(Cl)ccc3OC2)cc1	i	12.6µM	?	i	i	nt
SMILES	AT treatment	Nrf2 ARE act	Nrf2 block	CCT modulator	A549 viability	TCR activator
C=CCNc1oc(C2CCCC2)nc1C#N	i	i	i	nt	i	i
COc1cccc(N2CCN(CC(=O)c3c(C)[nH]c4ccccc34)CC2)c1	i	i	12µM	i	?	i
CCCN(CC(=O)Nc1ccccc1OC)C(=O)c1ccc2[nH]c3c(c2c1)CC(C)CC3 (stereo not given)	i	i	23µM	i	?	i
Cc1cc(Nc2sc(C(=O)c3ccc(F)cc3)c(N)c2C(=O)Nc2ccc(F)cc2)ccc1Cl	nt	i	nt	nt	16µM	nt
Cc1nc(-c2ccc(F)cc2)c(CC(=O)Nc2ccc(C)c(S(=O)(=O)N3CCOCC3)c2)s1	i	i	18µM	i	i	i
COc1cc(C(=O)Oc2cccc(Nc3ncnc4ccccc34)c2)cc(OC)c1OC	i	i	15µM	i	i	i
CC(=O)c1c(C)oc2ccc(N(C(=O)c3ccncc3)S(=O)(=O)c3ccc(F)cc3C)cc12	nt	i	?	nt	i	nt
O=C(Nc1ccc2oc(=O)ccc2c1)c1ccc(-c2cccc(Cl)c2)o1	?	i	18µM	i	i	i
Cc1ccc(OCCOC(=O)c2cc(S(=O)(=O)N3CCCCC3)ccc2N2CCOCC2)cc1	i	i	12µM	i	i	i
O=C(COC(=O)/C=C/c1ccccc1Cl)NC(=O)NCc1ccccc1	i	i	i	i	i	i
CCn1c(CNC(=O)c2cc(OC)c(OC)c(OC)c2)cc2ccccc21	i	i	20.6µM	i	i	i
O=C(NCc1cccnc1)c1nn(-c2ccccc2F)nc1CO	nt	i	i	nt	i	nt
COc1ccc2c(Cl)c(C(N)=O)sc2c1	i	i	i	i	i	i
CC(=O)Nc1ccccc1-c1nc2ccccc2n(CC(=O)c2ccc(Br)cc2)c1=O	nt	i	i	nt	i	nt
COc1ccc(NS(=O)(=O)NC(=O)c2cn(C)c3ccccc23)cc1	i	i	i	i	i	i
C=CC[n+]1c(-c2ccc(OC)c(OC)c2)csc1NNC(=O)Nc1ccccc1	i	i	13µM	i	?	i
O=C(c1nn(Cc2ccccc2)c(=O)c2ccccc12)N1CCc2ccccc2C1	i	i	23µM	i	?	i
COc1ccc(NC(=O)c2ccc3c(c2)NC(=O)CS3)cc1	i	i	i	i	i	i
COc1ccc(CNc2oc(-c3ccc(COc4ccccc4C)o3)nc2C#N)cc1	nt	i	21µM	nt	i	nt
C[C@@H]1CN([C@@H](C)CO)C(=O)c2cccc(NC(=O)C3CCCCC3)c2O[C@@H]1CN(C)C(=O)NC1CCCCC1	i	i	i	i	i	i
N#Cc1ccc(S(=O)(=O)N2CCC(Oc3cccc(C(F)(F)F)c3)CC2)cc1	nt	i	i	nt	i	nt
Clc1ccc(N2N=C(c3cccs3)CC2c2ccco2)cc1 (stereo not given)	22µM	i	nt	i	?	i

Screening data: PubChem, National Center for Advancing Translational Sciences (NCATS)
